Assay outcomes (PubChem BioAssay)
TMEM16A act – activators or potentiators of mouse TMEM16A chloride channel; B-score at 10 µM; 340,000 compounds, 0.3% hits; HEK293 TMEM16A/YFP-H148Q/I152L, iodide quench fluorescence; stronger effect = lower value; Q8BHY3;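 active = fluorescence-ratio B-score plate-corrected deviation score at least 3 library SD below zero, with starting fluorescence score within 5 deviations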;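 note: channel opened by trigger with iodide after compound preincubation; score built on the fluorescence ratio of max minus min over baseline; more negative score means more quench and so TMEM16A activation or potentiation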
Target sequence (Q8BHY3 whole entry, looked up): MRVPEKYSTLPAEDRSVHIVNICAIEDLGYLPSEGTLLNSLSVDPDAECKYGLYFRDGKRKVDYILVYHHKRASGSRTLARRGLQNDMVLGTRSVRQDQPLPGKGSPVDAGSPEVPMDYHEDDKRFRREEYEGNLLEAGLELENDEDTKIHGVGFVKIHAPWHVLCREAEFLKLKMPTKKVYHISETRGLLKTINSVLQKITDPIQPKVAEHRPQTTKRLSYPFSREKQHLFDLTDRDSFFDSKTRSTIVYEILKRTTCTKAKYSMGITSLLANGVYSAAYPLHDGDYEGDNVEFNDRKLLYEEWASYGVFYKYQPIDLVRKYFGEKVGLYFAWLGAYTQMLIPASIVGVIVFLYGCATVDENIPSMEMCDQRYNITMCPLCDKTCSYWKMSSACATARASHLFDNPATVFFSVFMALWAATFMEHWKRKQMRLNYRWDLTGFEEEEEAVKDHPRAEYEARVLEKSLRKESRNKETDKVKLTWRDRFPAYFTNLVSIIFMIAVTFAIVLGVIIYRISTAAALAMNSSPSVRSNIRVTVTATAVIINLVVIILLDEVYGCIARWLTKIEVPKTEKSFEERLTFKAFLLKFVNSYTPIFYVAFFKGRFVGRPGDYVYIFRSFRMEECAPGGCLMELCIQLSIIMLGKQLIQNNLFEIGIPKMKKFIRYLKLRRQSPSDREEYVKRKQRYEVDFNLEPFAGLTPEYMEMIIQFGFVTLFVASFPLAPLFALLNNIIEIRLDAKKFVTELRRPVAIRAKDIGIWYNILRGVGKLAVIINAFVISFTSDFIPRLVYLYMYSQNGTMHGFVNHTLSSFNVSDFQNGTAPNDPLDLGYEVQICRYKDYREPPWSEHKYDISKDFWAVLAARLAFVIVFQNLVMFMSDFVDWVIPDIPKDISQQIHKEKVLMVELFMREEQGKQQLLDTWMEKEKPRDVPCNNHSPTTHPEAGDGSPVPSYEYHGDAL
ANO1 block – mouse TMEM16A channel inhibition, primary screen | Q8BHY3 | HEK293 TMEM16A/YFP iodide influx fluorescence, ionomycin | normalized B-score (activity score, 25-100; higher = stronger inhibition) at 10 µM | 310,000 compounds, 1.2% hits | AID 588511;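 active = ratio plate-corrected score three or more library SD toward inhibition, starting fluorescence score within five deviations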;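 note: score derived from kinetic fluorescence span divided by baseline fluorescence per well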
CHT PAM – allosterically activates the human high affinity choline transporter; Q9GZV3; CHT-expressing cells, membrane potential dye, choline EC20; stronger effect = higher value; LV-AA mutant CHT in HEK293 cells; B-score at 10 µM; 310,000 compounds, 0.49% hits; AID 488977;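 active = initial fluorescence not abnormally high and integrated response B-score, plate-corrected, over 3 SD above library mean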
CHT inh – inhibitors of human choline transporter CHT | Q9GZV3 | CHT-expressing cells, membrane potential dye, choline response; stronger effect = lower value | B-score at 10 µM | 310,000 compounds, 0.86% hits | AID 488975;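 active = B-score over 3 SD under the library average, and starting fluorescence ratio not unusually high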;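 note: choline stimulus applied at its EC90 after an EC20 pre-addition; B-score computed on integrated fluorescence ratio after choline addition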
CHT block conf – confirmation of human choline transporter CHT inhibitors; shares compounds with CHT inh; CHT activity remaining % of control (stronger effect = lower value), % at 10 µM; AID 493221; CHT-expressing cells, choline membrane potential dye; LV-to-AA substituted CHT, HEK293 cells; 2,400 compounds, 70% hits;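 active = choline transporter activity left, mean of duplicates at 10 µM, below buffer-only control mean minus 3 SD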;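 note: depolarization triggered by choline at its EC90 following an EC20 pre-addition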
HEK293 CHT ctr – counter-screen for CHT inhibitors: effect in parental HEK293 cells | 2,400 compounds, 4% hits | AID 493222 | membrane potential dye, choline response; active = decrease or increase beyond buffer ±3SD | membrane potential ratio readout (active if shifted either direction beyond buffer ±3SD; no single direction) at 10 µM | shares compounds with CHT inh;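 note: parental cells lack the transporter so any hit is non-specific; ratio is peak minus trough fluorescence over baseline after EC90 choline challenge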
Each line names hits and unclear results; the compound was inactive in the other large screens (follow-up assays come after a bar, where shown). Compounds with a hit are over-represented: about 2.3% of the library has one in this group of screens.

O=c1cc(CN2CCN(c3ccccc3O)CC2)nc2sccn12	CHT inh -8.78 | CHT block conf 42.5% | HEK293 CHT ctr inactive
CC(C)S(=O)(=O)CC(=O)c1ccc(Cl)cc1	none
Cn1c(CN2CCCC2)c(C#N)c2ccccc21	CHT inh -4.97 | CHT block conf 70.6% | HEK293 CHT ctr inactive
CC(CCc1ccc(O)cc1)NCc1ccc(Br)cc1 (centres undefined)	CHT inh -5.1 | CHT block conf inactive | HEK293 CHT ctr inactive
O=C(CCCOc1ccccc1)N1CCN(C(=O)c2ccco2)CC1	none
CN(N)c1nc(C(F)(F)F)nc2ccccc12	none
Cc1ccc(S(=O)(=O)NNC(=O)c2sc3nc(C)cc(C)c3c2-n2cccc2)cc1	CHT inh -5 | CHT block conf inactive | HEK293 CHT ctr inactive
CCn1c(=O)cc(SCC(=O)NCc2ccc(C)o2)c2ccccc21	CHT inh -5.1 | CHT block conf inactive | HEK293 CHT ctr inactive
CCCCCCn1c(CN2CCC(C)CC2)nc2c1c(=O)n(C)c(=O)n2C	none
COC(CNC(=O)c1cccc(-n2c(=S)[nH]c3cc(Cl)ccc3c2=O)c1)OC	none
CCC(C)(C)n1nnnc1C(c1ccncc1)N1CCN(c2cccc(OC)c2)CC1 (centres undefined)	none
CN1CCN(c2oc(Cc3cccc4ccccc34)nc2C#N)CC1	CHT inh -6.99 | CHT block conf 62.3% | HEK293 CHT ctr inactive
COC1=CC(=O)C(O)=C(CCCCCCC/C=C/CCCCCCCC2=C(O)C(=O)C=C(OC)C2=O)C1=O	ANO1 block 100
COc1ccc(-c2[nH]n(-c3ccc([N+](=O)[O-])cc3)c(=O)c2C=NCCN2CCNCC2)cc1	CHT PAM 9.3 (no result: TMEM16A act)
CCn1c(C)[n+](CCOC(C)=O)c2cc(Cl)c(Cl)cc21	none
O=C(/C=C/c1ccc(Cl)cc1)Nc1ccc(CN2CCOCC2)cc1	none
N#C/C(=C(/O)CCl)c1nc(-c2ccccc2)cs1	CHT inh -8.41 | CHT block conf -31.8% | HEK293 CHT ctr inactive
CCN(CC)CCNC(=O)c1[nH]c2ccc(OCc3ccccc3)cc2c1C	none
CC(C)NC(=O)COC(=O)CNC(=O)c1cc(Cl)cc([N+](=O)[O-])c1	none
COC(=O)c1ccc(CNCC(O)COc2ccc(-c3ccccc3)cc2)cc1 (centres undefined)	none
CCCn1c(SCC(=O)c2cc(C)n(-c3ccc4c(c3)OCO4)c2C)n[nH]c1=O	CHT inh -5.46 | CHT block conf inactive | HEK293 CHT ctr inactive
CC(=O)N1c2ccc(S(=O)(=O)NCc3ccccc3Cl)cc2CC1C (centres undefined)	CHT inh -7 | CHT block conf 61% | HEK293 CHT ctr inactive
O=C(Nc1cc(S(=O)(=O)N2CCOCC2)ccc1Cl)c1ccncc1	none (no result: ANO1 block, CHT PAM, CHT inh)
Cc1cccc(C)c1NC(=O)c1sc(Cl)nc1C	none
CCCOc1ccc(Br)cc1CSC(=N)N	ANO1 block 25, CHT inh -6.07 | CHT block conf 33.0% | HEK293 CHT ctr inactive
CN(C(=O)c1ccc(OC2CCN(C(=O)c3cccnc3)CC2)cc1)C1CCCCC1	none
CC1CCCN(C(=S)Nc2ccc(S(=O)(=O)N3CCCCC3)cc2)C1 (centres undefined)	CHT inh -12.8 | CHT block conf inactive | HEK293 CHT ctr inactive
COc1ccc(C(C(=O)NC(C)(C)C)N(C(=O)Cn2nnc3ccccc32)c2cccc(C(C)=O)c2)cc1O (centres undefined)	none
Cn1cnnc1Sc1ccc(C(=O)NCCC(c2ccccc2)c2ccccc2)cc1[N+](=O)[O-]	CHT inh -10 | CHT block conf 32% | HEK293 CHT ctr inactive
CCN(CC(=O)Nc1cccc(OC)c1)CC(=O)Nc1ccccc1C	none
CN(CC(=O)NCc1ccncc1)S(=O)(=O)c1ccc(Cl)cc1	none
Cn1c(-c2ccc3c(c2)OCO3)cnc1NCc1ccc(Cl)cc1	none
O=C(Nc1nc2c(Br)cccc2s1)C1CC1	CHT inh -5.67 | CHT block conf inactive | HEK293 CHT ctr inactive
O=C(NCC(c1ccco1)N1CCc2ccccc21)c1ccccc1F (centres undefined)	none
O=[N+]([O-])c1ccc(S(=O)(=O)Nc2nc(-c3ccccc3)cs2)cc1	ANO1 block 100, CHT inh -5.6 | CHT block conf 58.2% | HEK293 CHT ctr inactive
COc1cc(C(=O)NCCCCc2ccccc2)cc(OC)c1OC	none
Cn1c(C(=O)N2CCCc3ccccc32)cc2sccc21	none
CC1(C)Cc2nc(-c3ccccc3)nc(NNC(=O)c3ccco3)c2CO1	none
CC(=O)Nc1ccc(NC(=O)c2cc(=O)c3cc(C)c(C)cc3o2)cc1	none
C=CCNC(=O)/C(=C\c1ccc([N+](=O)[O-])cc1)NC(C)=O	CHT inh -7.6 | CHT block conf inactive | HEK293 CHT ctr inactive
Cc1ccc(-n2c(C)cc(=O)cc2C)cc1[N+](=O)[O-]	CHT inh -8.3
CCN(CC)CC(O)COc1ccccc1C(=O)CCc1ccccc1 (centres undefined)	none
O=c1cc(CSc2nc3cc(Cl)ccc3o2)nc2sccn12	CHT inh -5.35 | CHT block conf 50.6% | HEK293 CHT ctr inactive
COc1ccc(Nc2nc(C)c(-c3ccccc3)s2)cc1	CHT inh -8.5 | CHT block conf inactive | HEK293 CHT ctr inactive
CCOC(=O)c1sc(Nc2nc3c(OC)cccc3s2)nc1C	ANO1 block 100
Cc1c(-c2ncn[nH]2)sc(C#N)c1-c1ccccc1	none
Cc1ccc(C(=O)N(CC#N)CC#N)cc1C	none
COc1ccccc1C(=O)NCCN1CCN(c2ccccc2)CC1	none
CC(=O)N1c2ccc(S(=O)(=O)NCCC(=O)NC3CCCC(C)C3C)cc2CC1C (centres undefined)	CHT inh -6.8 | CHT block conf 38% | HEK293 CHT ctr inactive
OCCN1CCN(c2ncnc3scc(-c4ccc(F)cc4)c23)CC1	CHT inh -5.7 | CHT block conf 33% | HEK293 CHT ctr inactive
CCCCn1c(NCc2ccc3c(c2)OCO3)nc2ccccc21	CHT inh -7.28 | CHT block conf 51.8% | HEK293 CHT ctr 3.02
